Drawing on PubChem BioAssay (NCATS), this text covers Potency for 35 compounds.

Records with an inconclusive call do not appear. A call without a number means that no potency is given here. Activity calls are given as the source filed them. The call rests on the fitted dose curve; in most records, active means well fitted inhibition curve with a large enough effect; inconclusive means small, poorly fitted or top-dose-only effect; inactive means no such curve, though single readings can be large or run the other way.

Experiment [1] relates to Zika virus NS2B-NS3 protease (unlinked complex). As to the kind of experiment: Primary screen GU Rhodamine qHTS for Zika virus inhibitors: Unlinked NS2B-NS3 protease assay (AID 1347159). Further: nearly all actives have a fitted effect of over 60% in size. Further: potency means the concentration at half of the fitted maximal effect. In outline:
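Unlinked NS2B/NS3, 25 nM; Rhod110 peptide, 1.5 microM; compounds, up to 114 microM. Reaction run 15 min at RT in 10 mM Tris-HCl pH 8.0, 0.01% Tween 20; kinetic fluorescence change fitted with a 4-parameter Hill model.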

For experiment [2], the system named is Zika virus NS2B-NS3 protease (linked construct). The experiment can be described thus: Primary screen NINDS Rhodamine qHTS for Zika virus inhibitors (AID 1347160). Further: nearly all actives have a fitted effect of over 55% in size. In outline: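 Single-chain NS2B-NS3 protease, 25 nM, pH 8.0; compounds preincubated 15 min. Activity: Rhodamine110 release from 1.5 microM substrate over 15 min, room temperature, data fitted to 4-parameter Hill.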
Background: Quantitative high-throughput screening tests each substance at several concentrations.

Turning to `COc1cc(N(C)CCN(C)C)c(N)cc1Nc1nccc(-c2cn(C)c3ccccc23)n1`, the Potency entry in experiment [1] and in experiment [2] was “inactive” in each case.

For `C=C[C@@]1(C)CCC2C(=CCC3[C@]2(C)CCC[C@@]3(C)C(=O)O)C1` (some centres undefined), in experiment [1], the Potency was 22.4 µM (active).

As to `CC(=O)N1CCN(CCOc2ccc(C3CCN(C4=Nn5c(nnc5C(F)(F)F)CC4)CC3)cc2)CC1`, the Potency entry in experiment [1] and in experiment [2] was “inactive” throughout.

Turning to `CCc1cccc(CC)c1-n1c(C=C(C)C)c(C(=O)N2CCNCC2)cc(-c2nc(-c3ccc(C(F)(F)F)cc3)cs2)c1=O`, the Potency result in experiment [1] and in experiment [2] was “inactive” throughout.

As to `CCCOc1ccc(S(=O)(=O)N2CCN(CCO)CC2)cc1-c1nc2c(CCC)cn(CC)c2c(=O)[nH]1`, the Potency result in experiment [1] and in experiment [2] was “inactive” throughout.

As for `COc1cc(OC)c2c(=O)[nH]c(-c3cc(C)c(OCCO)c(C)c3)nc2c1`, the Potency result in experiment [1] and in experiment [2] was “inactive” each time.

Take `O=C(NCCN1CCC(n2c(=O)[nH]c3ccccc32)CC1)c1ccc2ccccc2c1`: the Potency entry in experiment [1] and in experiment [2] was “inactive” each time.

For `COc1ccc(S(=O)(=O)Nc2cc(Cl)cc(Cl)c2OC)cc1N1CCNCC1`, the Potency result in experiment [1] was “inactive”.

Turning to `O=C(N[C@H](Cc1cscn1)C(=O)N[C@@H](CC1CCCCC1)[C@@H](O)[C@@H](O)C1CC1)c1nc2ccccc2[nH]1`, the Potency entry in experiment [1] was “inactive”.

Turning to `O=c1nc(-c2ccccn2)sc2ccccc12`, the Potency entry in experiment [1] and in experiment [2] was “inactive” throughout.

Turning to `CN(C)C(=O)Nc1cccc(-c2ccc(N(C)C)cc2)c1`, the Potency result in experiment [1] and in experiment [2] was “inactive” throughout.

As for `Cn1ncc(Cl)c1-c1cc(C(=O)NC(CN)Cc2ccc(F)c(F)c2)oc1Cl` (centres undefined), the Potency entry in experiment [1] and in experiment [2] was “inactive” throughout.

Take `CCCC(CCC)C(=O)NCc1ccc2c(cnn2-c2ccccc2OC)c1`: the Potency result in experiment [1] and in experiment [2] was “inactive” throughout.

In the case of `CC(C)c1cc2c(N3CCN(C4=NCC(C)(C)S4)CC3)ncnc2s1`, the Potency entry in experiment [1] and in experiment [2] was “inactive” in each case.

In the case of `C=CC(=O)N1CC(N2CCN(C(=O)CNc3cc(C4CC4)c(Cl)cc3O)CC2)C1`, the Potency result in experiment [1] and in experiment [2] was “inactive” throughout.

In the case of `C=C1/C(=C/C=C2\CCC[C@]3(C)[C@@H]([C@H](C)/C=C/[C@H](O)C4CC4)CC[C@@H]23)C[C@@H](O)C[C@@H]1O`, the Potency in experiment [1] was 50.1 µM (active).

In the case of `CC(C)(CO)c1cc2cc(NC(=O)C3(c4ccc5c(c4)OC(F)(F)O5)CC3)c(F)cc2n1CC(O)CO` (centres undefined), the Potency entry in experiment [1] and in experiment [2] was “inactive” in each case.

Regarding `CC(=O)C1=CCC2C3CC=C4CC(O)CC(O)C4(C)C3C(O)CC12C` (centres undefined), the Potency result in experiment [1] and in experiment [2] was “inactive” throughout.

Take `C#Cc1cccc(Nc2nc3cc(C(=O)O)ccc3c3cncnc23)c1`: the Potency in experiment [1] was 11.2 µM (active).

`Cc1c(C(=O)NCc2cccnc2)nn(-c2ccc(Cl)cc2Cl)c1-c1ccc(Cl)cc1`: the Potency entry in experiment [1] and in experiment [2] was “inactive” in each case.

Regarding `O=C(Nc1ccccc1C(=O)Nc1ccc(CCO)cc1)c1ccc([N+](=O)[O-])cc1`, the Potency result in experiment [1] and in experiment [2] was “inactive” throughout.

`CCCOc1ccc(CCc2nc3cc(-c4c(C)noc4C)ccc3n2CCN2CCOCC2)cc1`: the Potency entry in experiment [1] and in experiment [2] was “inactive” in each case.

In the case of `Cc1ccc(O)cc1Nc1ccnc(Nc2cccc(C(N)=O)c2)n1`, the Potency result in experiment [1] and in experiment [2] was “inactive” throughout.

Turning to `c1ccc(-c2ccc(CNc3nc(-c4ccccn4)nnc3-c3ccccc3)cc2)cc1`, the Potency entry in experiment [1] and in experiment [2] was “inactive” throughout.

`CN(c1ccc(NC(=O)Nc2ccccc2)cc1)S(=O)(=O)c1cnn(-c2ccc(F)cc2)c1`: the Potency entry in experiment [1] and in experiment [2] was “inactive” throughout.

`O=C(OC1CN2CCC1CC2)N1CCc2ccccc2C1c1ccccc1` (centres undefined): the Potency entry in experiment [1] and in experiment [2] was “inactive” throughout.

For `Cn1c(=O)c(F)c(Nc2ccc(I)cc2F)c2c(=O)n(CC(O)CO)cnc21` (centres undefined), the Potency result in experiment [1] and in experiment [2] was “inactive” throughout.

Regarding `C=C1C(=O)O[C@@H]2[C@H]1CCC(C)=C(CCC(=O)O)[C@@]2(C)O`, the Potency entry in experiment [1] and in experiment [2] was “inactive” throughout.

Consider `O=C1C[C@]23C=CCN4CCC5c6cc7c(cc6N1[C@@]5(CC2)C43)OCO7` (some centres undefined), for which the Potency entry in experiment [1] is “inactive”.

For the compound `CC1(C)CC[C@]2(C(=O)O)[C@H](O)C[C@]3(C)C(=CCC4[C@@]5(C)CC[C@H](O[C@@H]6O[C@H](CO[C@@H]7OC[C@H](O)[C@H](O)[C@H]7O[C@@H]7OC[C@H](O)[C@H](O)[C@H]7O)[C@@H](O)[C@H](O)[C@H]6O)C(C)(C)C5CC[C@]43C)[C@@H]2C1` (some centres undefined), the Potency result in experiment [1] and in experiment [2] was “inactive” throughout.

Regarding `C=CC(=O)Nc1cccc(Nc2nc(Nc3ccc(NC4CN(CCF)C4)cc3OC)ncc2C(F)(F)F)c1`, the Potency entry in experiment [1] and in experiment [2] was “inactive” throughout.

For the compound `NC(N)=NC(=O)c1cnn(-c2cccc3ncccc23)c1C1CC1`, the Potency result in experiment [1] and in experiment [2] was “inactive” in each case.

With `O=c1[nH]c2ccccc2n1CCN1CCN(c2cccc(C(F)(F)F)c2)CC1`, the Potency result in experiment [1] and in experiment [2] was “inactive” throughout.

On to `COC(=O)c1ccc(N2CCN(C)CC2)c(NC(=O)c2cccc(OC)c2)c1`, for which the Potency result in experiment [1] and in experiment [2] was “inactive” throughout.

Take `COc1c2c(nc3occc13)C(CC=C(C)C)(OC)C(O)CC2` (centres undefined): the Potency entry in experiment [1] and in experiment [2] was “inactive” in each case.
